The test system of the test is Human papillomavirus type 1a protein E7 (residues 44-93). The experiment in a line: HPV1a E7 fragment binders on microarrays, primary screen, biochemical, small-molecule microarray, residues 44-93, 635 nm fluorescence (AID 1108).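 Further: E7 fragment applied at 1 µg/mL in TBST for 1 h at 4 C; score combines spot fluorescence with its signal to noise ratio.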 As to conditions: small-molecule microarray binding, fluorescence 635 nm; higher = more signal.
For `CCCCCCCCCCC(O)C1C=CC2C(=O)N(C)C(=O)C2N1N1CCCCC1` (centres undefined), the composite z-score is -0.469. The figure for `CCCC[C@@H]1C[C@H]1[C@@H](NC(=O)Cc1ccccc1)c1ccc(Cl)cc1` is 1.37; for `CC(C)=CCN(C(=O)C#Cc1ccccc1)[C@H](CO)c1ccccc1` it is 1.16. `COc1ccc(NC(=O)O[C@H]2[C@H](OC(=O)Nc3ccc4c(c3)OCO4)[C@H](OC(=O)Nc3ccc4c(c3)OCO4)[C@@H](OC)O[C@@H]2CO)cc1` gave a composite z-score of 1.08. The same measure for `CCCC[C@H]1OB(O)C[C@H]2C1=C(C)C[C@H]1C(=O)C=CC(=O)[C@H]12`: 1.04; for `CO[C@H]1O[C@H](CO)[C@@H](OC(=O)Nc2ccccc2)[C@@H]2OC(=O)[C@H](Cc3ccccc3)C/C=C/C[C@@H](Cc3ccccc3)C(=O)O[C@@H]12`: 1.04. The same measure for `C[C@H]1C2[C@H](Cc3ccccc3)NC(=O)[C@]23C(=O)NCC(=O)N2CCC[C@H]2C(=O)NC/C=C\C/C=C/C3[C@@H]2O[C@]12C` (some centres undefined): -0.8; for `[N-]=[N+]=NCc1ccccc1C[C@]1(C(=O)O)COC(c2ccc(OCCCO)cc2)=N1`: -0.523.

For `CC(C)CNC(=O)[C@@]1(C)c2ccccc2C(=O)N(Cc2cc(F)cc(C(F)(F)F)c2)[C@H]1c1ccc(CO)cc1`, the composite z-score worked out at 1.35. The same measure for `CN(C)CCCNC(=O)[C@@H]1c2ccccc2C(=O)N(C2Cc3ccccc3C2)[C@H]1c1ccc(CO)cc1`: 1.1; for `CCN(CC)c1ccc(N2CC=CC34O[C@@H]5C=CCOC(=O)[C@@H]5[C@H]3C(=O)N(CCO)[C@@H]4C2=O)cc1` (some centres undefined): -0.73; for `COc1ccccc1CN1C(=O)c2ccccc2[C@@H](C(=O)NCCCN(C)C)[C@@H]1c1ccc(CO)cc1`: -1.09. The same measure for `COc1cc(OC)c(C(O)C2C=CC3C(=O)N(c4ccccc4)C(=O)C3N2Nc2ccccc2F)cc1Br` (centres undefined): 1.31; for `CC(=O)c1ccc(C(O)C2C=CC3C(=O)NC(=O)C3N2Nc2ccc(Cl)cc2Cl)cc1` (centres undefined): 0.18. The figure for `C=CCC(OC(C)=O)[C@@H]1[C@@H](N(Cc2cc3ccccc3o2)C(=O)Cc2ccc(OC)cc2)c2cc(OCCCO)ccc2N1C(=O)Cc1ccc(OC)cc1` (some centres undefined) is -0.133. As for `COCCCN1C(=O)[C@@]2(Cc3ccccc31)c1ccccc1C(=O)N(Cc1ccccc1OC)[C@H]2c1ccc(CO)cc1`, the composite z-score was -0.739. The figure for `COc1ccc(C#Cc2ccc3c(c2)[C@]2(C(=O)N3)[C@H](C(=O)Nc3nc4ccccc4s3)[C@H]3C(=O)O[C@H](c4ccccc4)[C@H](c4ccccc4)N3[C@@H]2c2ccc(OCCO)cc2)cc1` is 0.801; for `CC(C)C[C@H]1NC(=O)[C@@H](C)NC(=O)[C@@]23C(=O)N[C@@H](Cc4ccccc4)C2[C@H](C)[C@@]2(C)O[C@H]2C3/C=C/C/C=C\CNC1=O` (some centres undefined) it is 1.29; for `CC(C)C[C@H]1NC(=O)[C@@]23C(=O)N[C@@H](Cc4ccccc4)C2[C@H](C)[C@@]2(C)O[C@H]2C3/C=C/C/C=C\CNC(=O)[C@@H]2CCCN2C1=O` (some centres undefined) it is 0.612. The figure for `COc1ccc(C(O)C2C=CC3C(=O)N(C)C(=O)C3N2Nc2ccc([N+](=O)[O-])cc2[N+](=O)[O-])cc1OCc1ccccc1` (centres undefined) is 1.39. The same measure for `[N-]=[N+]=Nc1ccccc1[C@@H]1OC(c2ccc(OCCCO)cc2)=N[C@]1(Cc1ccccc1)C(N)=O`: 1.06.

With `CN(C)C(=O)[C@@]1(CCS(=O)(=O)c2ccccc2)N=C(c2ccc(OCCCO)cc2)O[C@H]1c1ccccc1N=[N+]=[N-]`, the composite z-score amounted to 1.43.

For the compound `CN1C(=O)[C@]2(CCC(=O)OC(C)(C)C)N=C(c3ccc(OCCCO)cc3)O[C@@H]2c2ccccc21`, the composite z-score was 1.45. Turning to `C[N+](C)(C)CCCCCCNC(=O)[C@@H]1C[C@@H]2C(=O)N[C@@H](Cc3ccccc3)C(=O)N2[C@@H]1c1ccc(O)cc1`, the composite z-score was found to be 1.32. `CCCC=C(CCC)[C@@H](NS(=O)(=O)c1ccc(Cl)cc1)c1ccccc1` came in with a composite z-score of -0.201. The figure for `CO[C@H]1O[C@H](CO)[C@@H](OC(=O)Nc2ccc(C(F)(F)F)cc2)[C@H](OC(=O)Nc2ccccc2-c2ccccc2)[C@@H]1OC(=O)Nc1ccccc1-c1ccccc1` is 1.3; for `CC(C)[C@@H](C(=O)O)n1cc(-c2ccccc2)nn1` it is 0.972; for `C=CCNC(=O)[C@@H]1[C@H]2C(=O)O[C@H](c3ccccc3)[C@H](c3ccccc3)N2[C@H](c2ccc(O)cc2)[C@@]12C(=O)Nc1ccc(C#CC3(O)CCCCCC3)cc12` it is 0.754. The figure for `O=C1N(CCS(=O)(=O)c2ccccc2)c2ccccc2[C@@H]2OC(c3ccc(OCCCO)cc3)=N[C@]12CCS(=O)(=O)c1ccccc1` is 1.38.

Values taken from PubChem BioAssay.
